# Compounds with a hit are over-represented: about 2.9% of the library has one in this group of screens.
# HSF-1 act: increases HSF-1 driven luciferase reporter signal; NIH3T3-HGL HSF-1 luciferase reporter, MG132, 8 h; 100% = twice DMSO control signal; activation, % at 9 µM; 300,000 compounds, 1.7% hits;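 active = mean replicate activation of at least 50% with a set share of replicates each reaching 50%; inconclusive = only one of those two conditions met; inactive = mean below 50% and too few replicates reaching it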;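 note: 0% = median of the neutral control wells and 100% = twice that signal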
# Hsp70 activator: Hsp70 transcriptional activation, primary screen; activation, % at 10 µM; 200,000 compounds, 0.04% hits; HeLa Hsp70 promoter luciferase reporter, luminescence; scaled: vehicle 0, proteasome-inhibitor control 100%;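 active = activation above the mean across all tested compounds plus 3 SD, cutoff set per campaign, cut at about 5.5% in these data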;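 note: 100% = MG132 at 30 µM as the positive control and 0% = DMSO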
# S1P3 antag: S1P3 (human) receptor antagonism; inhibition, % at 4.98 µM; 170,000 compounds, 0.27% hits; CHO S1P3 NFAT-BLA reporter, FRET fluorescence, antagonist mode; Q99500; AID 485;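 active = inhibition above the plate cutoff, the mean inhibition of test wells on that plate plus 3 SD, cut at about 28% in these data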;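 note: cells challenged with S1P at its EC80 of 0.8 µM; blue over green emission ratio from cleaved BLA substrate after 4 h stimulation; 0% = S1P-stimulated wells and 100% = unstimulated DMSO-only wells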
# Target sequence (Q99500 whole entry, looked up): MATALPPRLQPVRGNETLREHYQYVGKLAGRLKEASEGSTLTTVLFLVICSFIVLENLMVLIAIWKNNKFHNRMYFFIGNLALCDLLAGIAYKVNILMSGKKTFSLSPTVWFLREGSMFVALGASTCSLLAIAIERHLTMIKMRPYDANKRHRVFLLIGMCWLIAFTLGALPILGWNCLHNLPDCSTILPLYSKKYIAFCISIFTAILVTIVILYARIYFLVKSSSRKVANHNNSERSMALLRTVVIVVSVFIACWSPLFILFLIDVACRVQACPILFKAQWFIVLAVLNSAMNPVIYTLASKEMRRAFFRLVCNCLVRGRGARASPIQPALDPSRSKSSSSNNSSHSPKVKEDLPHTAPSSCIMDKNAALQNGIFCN
# S1P4 ag: activates the human S1P4 receptor | activation, % at 4.98 µM | S1P4-expressing cell line, agonist reporter assay | 220,000 compounds, 0.35% hits | AID 1509; in the data active = activation above about 11%;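 note: 0% = DMSO vehicle and 100% = reference agonist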
# HSF1 inhib: HSF1 inhibition. NIH3T3-HGL HSE-luciferase, MG132-induced, luminescence 8 h; stronger effect = lower value. activity change, negative = inhibition, % at 7.5 µM (by protocol). 300,000 compounds, 0.77% hits;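 active = more than half of replicate wells show activity change below -50%, luminescence cut by over half; inconclusive = some wells, but at most half, below -50%; inactive = no replicate well below -50%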;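 note: luciferase reports HSF-1 transcriptional activity via heat shock element; 0% = median of DMSO wells and -100% = zero luminescence signal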
# S1P4 antagonist: blocks the human S1P4 receptor. S1P4-expressing cells, antagonist mode, reporter read-out. inhibition, % at 4.98 µM. 220,000 compounds, 0.26% hits. AID 1510; in the data active = inhibition above about 29%;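 note: 0% = wells stimulated with agonist and 100% = vehicle wells without agonist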
# Numbers without * were called inactive; ? = inconclusive; . = no result shown; ! = a repeat was not active.
SMILES,HSF-1 act,Hsp70 activator,S1P3 antag,S1P4 ag,HSF1 inhib,S1P4 antagonist
COc1cc(OC)cc(C(=O)NC(=S)N2C[C@H]3C[C@H](C2)c2cccc(=O)n2C3)c1,-9,.,.,.,1,.
Cc1ccsc1C(=O)C1CCCN(Cc2ccccc2O)C1 (stereo unspecified),58*,0,-6,2,20,1
OC1/C(=C/c2ccccc2C(F)(F)F)N2CCC1CC2 (stereo unspecified),-82,0,-12,1,-78*,5
COCCNC(=O)c1c(N)n(Cc2ccco2)c2nc3ccccc3nc12,?,0,.,1,46,-10
CC(=NCC1CCCO1)c1c(O)n(C)c(=O)n(C)c1=O (stereo unspecified),1,0,-2,-1,-14,6
Nc1cc(C(=O)Nc2ccc(Cl)cc2)ccc1N1CC2CC(C1)c1cccc(=O)n1C2 (stereo unspecified),?,.,.,.,20,.
Cc1cc2c(C(C)C)c(O)c(O)c(C=O)c2c(O)c1-c1c(C)cc2c(C(C)C)c(O)c(O)c(C=O)c2c1O,.,0,15,1,.,32*!
CCOc1cc(C2NCc3ccccc3-n3cccc32)ccc1O (stereo unspecified),9,0,14,3,4,-2
CN(C)C(=O)Oc1ccc2c(c1)O/C(=C\c1ccc(Cl)cc1)C2=O,57*,.,.,.,44,.
O=C1Nc2ccccc2/C1=C/c1cnc[nH]1,66*,1,.,1,38,-17
CCCCCCn1c(=O)c(C(=O)Nc2c(C)n(C)n(-c3ccccc3)c2=O)c(O)c2ccccc21,-17,.,-4,0,-4,-9
CCC(=Nc1ccccc1NC(C)=O)c1c(O)n(C)c(=O)n(C)c1=O,2,0,-20,2,5,-42
COc1ccc(N=Nc2c(O)[nH]c(=S)[nH]c2=O)cc1,9,0,-10,2,-13,-22
COc1ccc(N=Cc2c(O)n(Cc3ccccc3)c(=S)[nH]c2=O)c(OC)c1,117*,.,-5,0,63,2
c1ccc(C2=NP(N3CCOCC3)(N3CCOCC3)=NC(N3CCOCC3)=N2)cc1,10,0,10,0,-6,-18
O=C(NC1(C(F)(F)F)Oc2ccc(Cl)cc2O1)N1CCC2(CC1)OCCO2 (stereo unspecified),32,0,.,-6,23,42*
COc1ccc(C[C@H]2NC[C@H](O)[C@H]2OC(C)=O)cc1,-77,.,.,.,-75*,.
CCOC(=O)c1c(C)n(Cc2ccc3c(c2)OCO3)c2ccc(O)cc12,62*,0,.,-1,40,-13
CCNC(=S)N(C)CCc1cc2c(c(OC)c1C=C1C(=O)N(C)C(=O)N(C)C1=O)OCO2,-88,.,8,1,-85*,-14
COc1cccc(OCc2cc(C(=O)N3C[C@H]4C[C@@H](C3)c3cccc(=O)n3C4)no2)c1,73*,.,.,.,43,.
Cc1cccc(N=Cc2c(O)n(-c3ccccc3C)c(=O)[nH]c2=O)c1,.,0,.,-4,.,9
O=C1NC2C(O)C(O)C(O)C(O)C2c2cc3c(c(O)c21)OCO3 (stereo unspecified),89*,.,.,.,89*,.
CC(=O)OC1(c2ccccc2)CCN(C)C2CCCCC21 (stereo unspecified),-62,0,3,0,-52*,-12
Cc1ccccc1-n1c(O)c(C=Nc2ccc(N(C)C)cc2)c(=O)[nH]c1=O,64*,0,-23,0,21,3
C=CCc1cc(C=C2C(=O)N(C)C(=O)N(C)C2=O)cc(OCC)c1OCc1ccccc1,-15,0,10,3,-5,-42
SMILES,HSF-1 act,Hsp70 activator,S1P3 antag,S1P4 ag,HSF1 inhib,S1P4 antagonist
CCOC(=O)c1sc(/N=C/c2c(O)n(-c3cccc(C)c3)c(=O)[nH]c2=O)c(C#N)c1C,-2,0,-8,1,3,-14
CC(C)(C)n1cc(C(=O)c2ccccc2OCCCF)cn1,-1,.,.,.,1,.
COc1ccc2c(c1)/C(=C/c1cnc[nH]1)C(=O)N2,32,.,.,.,32,.
COc1cccc(N=Nc2c(O)[nH]c(=S)[nH]c2=O)c1,103*,.,0,0,53,3
Clc1ccccc1C1NCc2ccccc2-n2cccc21 (stereo unspecified),-1,0,0,1,-4,-6
CC(C)(C)n1cc(C(=O)c2ccc3ccccc3c2O)cn1,-74,0,-17,2,-72*,-23
N=c1sccn1Cc1ccccc1F,1,.,.,.,5,.
CC(=O)NN1C(=O)c2ccccc2NC1c1cccnc1 (stereo unspecified),-5,0,2,3,0,-29
COc1ccc(OC)c(N=Cc2c(O)n(Cc3ccccc3)c(=S)[nH]c2=O)c1,4,.,-7,0,4,7
CC1=CC(=C2C(=O)NC(=S)NC2=O)C=C(C(F)(F)F)N1CCc1ccccc1,-10,0,8,2,-2,-9
O=C1CN=C(c2cc([N+](=O)[O-])ccc2Cl)c2cc([N+](=O)[O-])ccc2N1,7,.,.,.,7,.
CCN(CC)C(=O)c1ccc(NC(=O)Nc2ccccc2F)cc1,-70,0,-6,0,-64*,-19
COC(=O)C1=C(c2ccccc2)C[C@@H]2CC[C@H]1N2C(=O)NCc1ccc(F)cc1,4,.,.,.,-3,.
CC1(C)C2SCC(=O)N2CCN1CC(=O)NN (stereo unspecified),-2,.,13,-1,4,-7
Cc1ccc(-n2c(O)c(C=NCc3ccco3)c(=O)[nH]c2=S)cc1C,14,.,-12,0,6,-13
CP(=O)(O)CN1CCCCC1,-7,0,-7,0,-10,-12
O=c1[nH]c(O)c(N=Nc2ccc3c(c2)OCCO3)c(=O)[nH]1,-67,-1,-2,-2,-62*,-7
c1cc(C2N3CCCN2CC3)ccn1 (stereo unspecified),15,.,0,1,3,-4
COC(=O)[C@]12OC[C@]34C([C@@H](O)[C@@H]1O)[C@]1(C)CC(=O)C(O)=C(C)[C@@H]1C[C@H]3OC(=O)[C@H](O)[C@@H]24 (stereo partly specified),-74,.,.,.,-69*,.
COc1ccc2ccc(O)c(CN3CC=C(c4ccccc4)CC3)c2c1,201*,0,-9,1,164,-23
CN1C(=O)C(=Cc2sc(=O)n(-c3ccccc3)c2N2CCCCC2)C(=O)N(C)C1=O,67*,.,-3,1,27,-18
CC12CCC3C(CC=C4CC(O)CCC43C)C1C/C(=C\c1cccc(F)c1)C2=O (stereo unspecified),4,-1,-15,-1,11,-10
O=c1cccc2n1CC1CC2CN(Cc2c(Cl)cccc2Cl)C1 (stereo unspecified),41,0,-36,0,28,-16
COc1ccc2c(CN3CC=C(c4ccccc4)CC3)cc(=O)oc2c1,4,0,-14,0,-4,-3
COc1ccc(CCNCc2ccc(Br)cc2)cc1OC,51*,.,.,.,22,.
